Compound activity from PubChem.
Not all results are given here.
aSyn UTR act: Activators via SNCA 5'UTR binding, MLPCN | alpha-synuclein 5'UTR reporter, activators screen | activity score, % (tested at 7.5 µM), hits read low | 300,000 compounds, 7.1% hits; in the data active = activity score below about -60%
* = called active by the depositor.

SMILES	aSyn UTR act
Cn1c(-c2ccc(Cl)nc2)nc2ccccc21	-65*
COC(=O)CN1C(=O)S/C(=C/c2ccc(N3CCCCC3)o2)C1=O	-89*
Cc1cccc(N=c2c([N+](=O)[O-])nn(-c3ccc(Cl)cc3)n2O)c1	-68*
NC(=O)CSc1nc2cccnc2n1-c1ccc(F)cc1	52
CCN1CCc2c(sc(NC(=O)C3COc4ccccc4O3)c2C(N)=O)C1 (stereo not given)	-96*
CCCc1nn(C)c(C(=O)Nc2ccc3ccccc3c2)c1Cl	-204*
CCOc1ccc(C(=S)NC2CCCCC2)cc1	-100*
COCCCNc1nc(N)c([N+](=O)[O-])c(Nc2cc(OC)ccc2OC)n1	55
COc1cc(C2Nc3ccccc3C(=O)N2c2ccc(Cl)cc2)c(Cl)cc1OCC(=O)O (stereo not given)	-137*
O=C(/C=C/c1c(F)cccc1Cl)Nc1ccncc1	-328*
CCc1ccc2[nH]c(=O)c(CN(Cc3ccccc3OC)C(=O)Nc3ccccc3OC)cc2c1	-72*
COc1ccc2nc3oc(C(=O)N4CCCCC4)cc3cc2c1	-192*
O=C(N/N=C/c1ccc(OCc2ccccc2)cc1)c1ccncc1	-164*
COc1cc2c(cc1OC)CN(C(=O)c1ccc([N+](=O)[O-])o1)CC2	-175*
Nn1c(Nc2ccccc2)nc2ccccc21	-100*
O=C(Nc1nccs1)c1ccc2c(c1)OCO2	-146*
N#Cc1nc(-c2ccccc2F)oc1NCCc1ccccn1	-81*
Cc1scc(C(=O)N/N=C/c2ccc([N+](=O)[O-])o2)c1C	85
Cc1ccc2c(c1)C(=NC1CCCCC1)c1cc3ccccc3nc1-2	-206*
Cc1ccc(/C=N/N2CCN(c3ccccn3)CC2)cc1	-105*
COc1cc(/C=N/O)ccc1OCc1ccc(Cl)cc1	-97*
CC1=CC(C)(C)N=C(Nc2ccc(C)cc2)S1	-169*
COc1cccc(C(=O)NCc2ccc(-c3nc4ccccc4s3)cc2)c1	-109*
CCCOc1ccccc1C1CC(=O)Nc2cc3c(cc21)OCCO3 (stereo not given)	103
Cc1nc(NC(=O)CCc2ccccc2)ccc1Br	-145*
SMILES	aSyn UTR act
Cc1ccc(C)c(Cn2c(O)c(N=NC(=S)Nc3ccccc3F)c3ccccc32)c1	72
Cc1csc(NC(=O)c2nc3nc(C)cc(C)n3n2)n1	-90*
COc1ccc(N=Cc2nc(-c3ccco3)oc2O)cc1	-111*
CCCCOC(=O)Nc1cccc(Cl)c1C	-104*
Cc1csc(NC(=O)c2ccc(C)o2)n1	-161*
CC1CCN(c2ccc(NC(=O)c3ccccc3[N+](=O)[O-])cc2)CC1	-70*
COc1ccc(/C=C(\C#N)C(=O)OC2CCOC2=O)cc1 (stereo not given)	-84*
O=C(Nc1ccc2c(c1)oc1ccccc12)c1ccc2c(c1)OCO2	-233*
O=C(c1ccc(COc2ccccc2Br)cc1)N1CCCCC1	-77*
CCC(=O)NC(c1ccc(OC)c(OC)c1)c1cc(Cl)c2cccnc2c1O (stereo not given)	111
COCC(C)N=C1NN=C(c2cc(C)n(Cc3ccccc3Cl)c2C)CS1 (stereo not given)	-141*
Cc1nc2ccccc2c(=O)n1/N=C/c1cn(-c2ccccc2)nc1-c1cccs1	-67*
COc1ccc(/C=C/C(=O)c2ccc[nH]2)c(OC)c1OC	-194*
COc1ccc(-c2nnc(SCC(=O)c3ccc[nH]3)n2-c2ccccc2)cc1	-70*
COc1cc(/C=N/NC(=O)CN2CCOCC2)ccc1OCc1ccccc1	-97*
O=C(CSCC(=O)N1CCCc2ccccc21)Nc1nc(-c2ccccc2)cs1	-100*
Cc1cc(NC(=O)/C=C/c2ccccc2Cl)no1	-249*
Cc1cccc(/C(N)=N/OC(=O)c2cccnc2)c1	-73*
COCCNC(=O)/C(C#N)=C/c1ccc(OCc2ccccc2)cc1	-141*
COc1ccc2oc(=N)c(C(=O)Nc3ccc(F)cc3)cc2c1	-97*
O=c1cc(Cl)[nH]c(=O)n1CCNc1ncc(C(F)(F)F)cc1Cl	-106*
O=C(OCC(=O)N1CCCC1)c1ccccc1O	-85*
O=C(NCCc1ccccc1)c1ccco1	-85*
c1ccc(-c2nnc(SCCC3OCCCO3)o2)cc1	-111*
COc1cccc(CCc2nc3ccccc3c(=O)n2N)c1	-68*
SMILES	aSyn UTR act
COC(=O)c1ccc(CSc2nc(N)cc(N)n2)cc1	-66*
O=C(Nc1ccc2[nH]ncc2c1)c1ccccc1	-81*
O=C(NC1CCCC1)c1ccc(CSCc2ccccc2F)o1	-63*
Cc1cc(C)n2nc(C(=O)Nc3ccc4c(c3)CCC4)nc2n1	-101*
Oc1ccc(N=C/C=C/c2cccc(Br)c2)cc1-c1nc2ccccc2s1	-99*
CC(=O)c1cccc(NC(=O)CSCc2ccccc2)c1	-100*
CN(C)S(=O)(=O)Oc1cccc(C(=O)Nc2ccc(Cl)cc2)c1	-129*
CCOC(=O)c1c(C)[nH]c(C2=NNC(=Nc3ccccc3)SC2)c1C	-97*
COc1cc(C(=O)N/N=C/c2sccc2C)cc(OC)c1OC	114
COc1ccc2[nH]c3c(NCCCN4CCCC4=O)ncnc3c2c1	-96*
N=C1S/C(=C\c2cn[nH]c2-c2ccc(F)cc2)C(=O)N1c1ccccc1F	-108*
CC(=O)Nc1ccc(-c2csc(NCCc3ccccc3)n2)cc1	-141*
Cc1ccc(-c2cc(N)n(-c3ccc(C)cc3)n2)cc1	-124*
CC(=O)c1cccc(NC(=O)c2ccc3c(c2)CCCC3)c1	-132*
Cc1cc(NC(=O)c2cc3cccc([N+](=O)[O-])c3[nH]2)ccc1F	-93*
O=C(Nc1nc(-c2cccc3ccccc23)cs1)c1ccc2c(c1)S(=O)(=O)c1ccccc1C2=O	-143*
O=C(COC(=O)C1COc2ccccc2O1)NC(=O)NC1CCCC1 (stereo not given)	-73*
CCn1c(/C=C\c2ccccc2C)nc2ccccc2c1=O	-63*
CN(CCCC1CCCC1)C(=O)CCc1nnc(-c2ccccc2)o1	-139*
CCc1ccc(-c2csc(NC(=O)Oc3ccccc3)n2)cc1	-161*
Cc1cccc(NC(=O)CSc2nnc(-c3n[nH]c4ccccc34)o2)c1	-180*
COc1cc(/C=N/Nc2nc(N3CCCC3)nc(N3CCCC3)n2)ccc1OCc1ccccc1F	-72*
COc1ccc(C2=Nn3c(nnc3-c3ccccc3OC)SC2)cc1OC	107
CCCCn1c(SCC(=O)N2c3ccccc3CCc3ccccc32)nc2c1c(=O)n(C)c(=O)n2C	74
O=c1cc(-c2cccc(F)c2)[nH]c2ccccc12	87
SMILES	aSyn UTR act
O=C(NC(=S)Nc1ccc(O)cc1)c1cncc(Br)c1	-71*
O=C(O)CC1=C(Nc2ccccc2)C(=O)N(c2ccccc2)C1c1ccc(F)cc1 (stereo not given)	-83*
O=C(NC(=S)Nc1ccc2oc(-c3cccnc3)nc2c1)c1cccc(Cl)c1	-115*
Cc1ccc(-c2noc(CSc3nc(N)cc(N)n3)n2)cc1	-191*
COc1cccc2cc(C(=O)OC3CCN(C)CC3)c(=O)oc12	-88*
CCn1c(SCC(O)c2ccccc2)nnc1-c1ccccc1 (stereo not given)	-70*
Cc1csc(NC(=S)NC(=O)c2ccccc2)n1	-179*
O=C1C(=O)c2c(C(=O)c3ccccc3)coc2-c2ccccc21	-105*
COc1ccc(NC(=O)CSc2nc(N)c(C(=O)Nc3ccc(N(C)C)cc3)s2)cc1	-66*
Cc1cccc(-n2ncc3c(NCc4cccs4)ncnc32)c1	-112*
CCOc1ccc(/C=C/C(=O)Nc2cccc(C(C)=O)c2)cc1	-151*
Cc1ccc(C(=O)O/N=C/c2c(N3CCOCC3)n(C)c3ccccc23)cc1	77
O=C(Nc1nc(-c2cccc(Br)c2)cs1)Oc1ccccc1	-101*
O=C(COn1nnc2ccccc21)NCC1CCCCC1	-78*
COc1ccc(NC(=O)C(=S)NC2CCCCC2)cc1	-125*
FC(F)Oc1ccc(C2N=C(c3ccccc3)NO2)cc1 (stereo not given)	-199*
Cc1cccc(NC(=S)NNC(=O)c2csc3c2CCC(C)C3)c1 (stereo not given)	-77*
